Measured values taken from PubChem BioAssay (EPA / NIEHS).
Activity calls are given as the source filed them. The calls were made as follows: active = hit-call score of the fitted dose curve at least 0.9, where 1 is the maximum; inactive = score below 0.9.

Assays:
[1] = read-out: TIMP metallopeptidase inhibitor 2 (TIMP2), TIMP2 (gene 7077); test: BSK_KF3CT_TIMP2: BioMAP Diversity Plus: KF3CT Assay for TIMP metallopeptidase inhibitor 2 (TIMP2) Biomarker Activity (AID 2283071); conditions: primary human keratinocytes with fibroblasts; actives raise or lower the signal
Outline: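 Co-culture of human primary keratinocytes and foreskin fibroblasts, measured 24 h after chemical dosing. TIMP-2 quantified by ELISA and fitted in both directions relative to DMSO. Cytotoxicity checked in parallel cultures by SRB total-protein staining.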

[2] = read-out: Transforming growth factor beta 1 (TGFb1), TGFB1 (gene 7040); test: BSK_KF3CT_TGFb1: BioMAP Diversity Plus: KF3CT Assay for Transforming growth factor beta 1 (TGFb1) Biomarker Activity (AID 2283072); conditions: primary human keratinocytes with fibroblasts; actives raise or lower the signal
Outline: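 Human keratinocyte/foreskin fibroblast co-culture; TGF-b1 measured by ELISA 24 h after dosing, fitted bidirectionally versus DMSO. Cytotoxicity checked in parallel cultures by total protein (SRB staining, 560 nm).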

[3] = read-out: C-C motif chemokine 2 (Homo sapiens) (UniProt P13500); test: BSK_KF3CT_MCP1: BioMAP Diversity Plus: KF3CT Assay for Monocyte Chemoattractant Protein 1 (MCP1/CCL2) Biomarker Activity (AID 2283073); conditions: primary human keratinocytes with fibroblasts; actives raise or lower the signal
Outline: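 Human keratinocyte plus foreskin fibroblast primary co-culture exposed to chemical for 24 h. MCP-1 levels measured by ELISA. Bidirectional curve fitting relative to DMSO negative control as baseline.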

[4] = read-out: Matrix Metallopeptidase 9 (MMP9), MMP9 (gene 4318); test: BSK_KF3CT_MMP9: BioMAP Diversity Plus: KF3CT Assay for Matrix Metallopeptidase 9 (MMP9) Biomarker Activity (AID 2283074); conditions: primary human keratinocytes with fibroblasts; actives raise or lower the signal;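 as to AC50: MMP9 protein level quantified by ELISA in the co-culture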
Outline: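 Keratinocyte plus foreskin fibroblast human primary skin co-culture was dosed with chemical and MMP-9 was quantified by ELISA 24 h later. Bidirectional curve fitting used DMSO as negative control and activity baseline.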

CD40, CD40 (gene 958) [5] = test: BSK_LPS_CD40: BioMAP Diversity Plus: LPS Assay for CD40 Biomarker Activity (AID 2283076); conditions: primary human HUVEC with PBMC; actives raise or lower the signal
Outline: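 Primary human umbilical vein endothelial cells co-cultured with peripheral blood mononuclear cells, LPS-stimulated, were dosed with chemical and read 24 h later. CD40 levels were measured by ELISA and fitted bidirectionally against DMSO as negative control and baseline.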

[6] = read-out: E-selectin (Homo sapiens) (UniProt P16581); test: BSK_LPS_Eselectin: BioMAP Diversity Plus: LPS Assay for Eselectin Biomarker Activity (AID 2283077); conditions: primary human HUVEC with PBMC; actives raise or lower the signal
Outline: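 Human umbilical vein endothelial cells co-cultured with peripheral blood mononuclear cells under LPS stimulation; E-selectin measured by ELISA 24 h after chemical dosing. Activity fitted bidirectionally against DMSO as negative control and baseline.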

[7] = read-out: Interleukin-8 (IL8), CXCL8 (gene 3576); test: BSK_LPS_IL8: BioMAP Diversity Plus: LPS Assay for Interleukin-8 (IL8) Biomarker Activity (AID 2283078); conditions: primary human HUVEC with PBMC; actives raise or lower the signal
Outline: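 Human umbilical vein endothelial cells co-cultured with PBMC were stimulated with LPS; IL-8 levels were measured by ELISA 24 h after chemical dosing. Activity was fitted bidirectionally against DMSO as negative control and baseline.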

[8] = BSK_LPS_SRB: Viability Assessment in the BioMAP Diversity Plus: LPS Assay (AID 2283079); conditions: primary human HUVEC with PBMC;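 also: total protein by sulforhodamine B absorbance as a cytotoxicity measure; measured one day after compound addition; fitted in both directions against DMSO so loss or gain of signal counts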
Outline: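 Human umbilical vein endothelial cells co-cultured with PBMC (LPS system) were dosed for 24 h. Total protein was stained with 0.1% sulforhodamine B after 10% TCA fixation, read at 560 nm, and fitted bidirectionally against DMSO baseline.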

[9] = read-out: Interleukin-1 alpha (IL1a), IL1A (gene 3552); test: BSK_LPS_IL1a: BioMAP Diversity Plus: LPS Assay for Interleukin-1 alpha (IL1a) Biomarker Activity (AID 2283080); conditions: primary human HUVEC with PBMC; actives raise or lower the signal
Outline: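 Human umbilical vein endothelial cells co-cultured with peripheral blood mononuclear cells were LPS-stimulated and exposed to test chemicals for 24 h. IL-1 alpha was quantified by ELISA, with bidirectional curve fitting against DMSO as the negative control and baseline.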

[10] = read-out: Monocyte Chemoattractant Protein-1 (MCP1), CCL2 (gene 6347); test: BSK_LPS_MCP1: BioMAP Diversity Plus: LPS Assay for Monocyte Chemoattractant Protein-1 (MCP1) Biomarker Activity (AID 2283081); conditions: primary human HUVEC with PBMC; actives raise or lower the signal;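 as to AC50: secreted MCP-1 protein quantified by ELISA in culture supernatant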
Outline: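 HUVEC plus PBMC co-culture (human primary cells, LPS system) exposed to test chemical for 24 h; MCP-1 measured by ELISA. Bidirectional curve fitting against DMSO baseline; parallel SRB total-protein staining flags overt cytotoxicity.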

[11] = BSK_LPS_PGE2: BioMAP Diversity Plus: LPS Assay for Prostaglandin E2 (PGE2) Biomarker Activity (AID 2283082); conditions: primary human HUVEC with PBMC; actives raise or lower the signal;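 as to AC50: secreted prostaglandin E2 measured by ELISA in LPS-stimulated co-culture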
Outline: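 HUVEC plus human PBMC co-culture stimulated with LPS; secreted PGE2 quantified by ELISA 24 h after chemical dosing. Activity fitted bidirectionally against DMSO baseline; parallel SRB staining (0.1% SRB after 10% TCA fixation, 560 nm) flags overt cytotoxicity.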

[12] = read-out: Macrophage colony-stimulating factor (MCSF), CSF1 (gene 1435); test: BSK_LPS_MCSF: BioMAP Diversity Plus: LPS Assay for Macrophage colony-stimulating factor (MCSF) Biomarker Activity (AID 2283083); conditions: primary human HUVEC with PBMC; actives raise or lower the signal
Outline: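 Human umbilical vein endothelial cells co-cultured with peripheral blood mononuclear cells were exposed to compound for 24 h. M-CSF levels were measured by ELISA, and bidirectional curve fitting used DMSO as the negative control and baseline.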

[13] = read-out: Tissue Factor, F3 (gene 2152); test: BSK_LPS_TissueFactor: BioMAP Diversity Plus: LPS Assay for Tissue Factor Biomarker Activity (AID 2283084); conditions: primary human HUVEC with PBMC; actives raise or lower the signal
Outline: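 Human umbilical vein endothelial cells co-cultured with peripheral blood mononuclear cells were dosed and stimulated with LPS. Cell-surface CD142 was quantified by ELISA at 24 h. Activity was fitted bidirectionally against DMSO baseline.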

[14] = read-out: Tumor necrosis factor (Homo sapiens) (UniProt P01375); test: BSK_LPS_TNFa: BioMAP Diversity Plus: LPS Assay for Tumour Necrosis Factor alpha (TNFa) Biomarker Activity (AID 2283085); conditions: primary human HUVEC with PBMC; actives raise or lower the signal
Outline: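 Human umbilical vein endothelial cells co-cultured with PBMC and stimulated with LPS. TNFa was measured by ELISA 24 h after chemical dosing, fitted bidirectionally relative to DMSO.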

[15] = read-out: Vascular cell adhesion molecule 1 (VCAM1), VCAM1 (gene 7412); test: BSK_LPS_VCAM1: BioMAP Diversity Plus: LPS Assay for Vascular cell adhesion molecule 1 (VCAM1) Biomarker Activity (AID 2283086); conditions: primary human HUVEC with PBMC; actives raise or lower the signal
Outline: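 Human umbilical vein endothelial cells co-cultured with PBMC and stimulated with LPS; VCAM-1 measured by ELISA 24 h after dosing. Bidirectional curve fitting against DMSO baseline; cytotoxicity tracked in parallel by SRB total-protein staining.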

CD38, CD38 (gene 952) = test: BSK_SAg_CD38: BioMAP Diversity Plus: SAg Assay for CD38 Biomarker Activity (AID 2283087); conditions: primary human HUVEC with PBMC; actives raise or lower the signal
Outline: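 Human HUVEC plus PBMC co-culture stimulated with superantigen; CD38 measured by ELISA 24 h after chemical dosing. Fluorescence read-out, bidirectional fit against DMSO; cytotoxicity tracked in parallel by SRB and Alamar Blue.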

CD40, CD40 (gene 958) [16] = test: BSK_SAg_CD40: BioMAP Diversity Plus: SAg Assay for CD40 Biomarker Activity (AID 2283088); conditions: primary human HUVEC with PBMC; actives raise or lower the signal
Outline: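 Human umbilical vein endothelial cells co-cultured with PBMC; CD40 levels measured by ELISA with fluorescence read-out 24 h after chemical dosing. Gain or loss of signal fitted bidirectionally against DMSO baseline.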

CD69, CD69 (gene 969) = test: BSK_SAg_CD69: BioMAP Diversity Plus: SAg Assay for CD69 Biomarker Activity (AID 2283089); conditions: primary human HUVEC with PBMC; actives raise or lower the signal;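 as to AC50: cell surface CD69 protein quantified by ELISA with fluorescence detection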
Outline: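 Values derive from bidirectional fitting relative to DMSO vehicle. Cells: umbilical vein endothelium plus peripheral blood mononuclear cells, treated 24 h before fluorescent ELISA for CD69.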

[17] = read-out: Monocyte Chemoattractant Protein-1 (MCP1), CCL2 (gene 6347); test: BSK_SAg_MCP1: BioMAP Diversity Plus: SAg Assay for Monocyte Chemoattractant Protein-1 (MCP1) Biomarker Activity (AID 2283090); conditions: primary human HUVEC with PBMC; actives raise or lower the signal
Outline: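 MCP-1 levels in the endothelial–PBMC SAg co-culture were quantified by ELISA at 24 h post-dosing; both increases and decreases versus DMSO scored. Cytotoxicity monitored by SRB total protein in parallel cultures.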

Sequence of E-selectin (Homo sapiens) (P16581 whole entry, looked up): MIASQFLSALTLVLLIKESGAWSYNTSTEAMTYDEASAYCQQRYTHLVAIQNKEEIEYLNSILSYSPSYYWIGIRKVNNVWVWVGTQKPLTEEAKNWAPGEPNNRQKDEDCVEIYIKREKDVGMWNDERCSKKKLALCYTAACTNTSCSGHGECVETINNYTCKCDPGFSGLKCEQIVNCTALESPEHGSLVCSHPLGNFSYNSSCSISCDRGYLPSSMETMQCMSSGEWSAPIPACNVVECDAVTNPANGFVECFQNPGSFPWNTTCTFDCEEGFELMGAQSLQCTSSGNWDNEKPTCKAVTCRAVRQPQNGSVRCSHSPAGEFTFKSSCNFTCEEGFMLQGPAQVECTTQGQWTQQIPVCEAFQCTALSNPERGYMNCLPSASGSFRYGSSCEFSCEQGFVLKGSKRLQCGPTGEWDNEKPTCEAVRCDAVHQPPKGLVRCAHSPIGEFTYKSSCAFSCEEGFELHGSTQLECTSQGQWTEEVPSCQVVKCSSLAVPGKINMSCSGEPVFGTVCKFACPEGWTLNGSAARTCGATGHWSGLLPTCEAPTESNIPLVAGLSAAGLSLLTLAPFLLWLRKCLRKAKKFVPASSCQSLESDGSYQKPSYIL
Sequence of Tumor necrosis factor (Homo sapiens) (P01375 whole entry, looked up): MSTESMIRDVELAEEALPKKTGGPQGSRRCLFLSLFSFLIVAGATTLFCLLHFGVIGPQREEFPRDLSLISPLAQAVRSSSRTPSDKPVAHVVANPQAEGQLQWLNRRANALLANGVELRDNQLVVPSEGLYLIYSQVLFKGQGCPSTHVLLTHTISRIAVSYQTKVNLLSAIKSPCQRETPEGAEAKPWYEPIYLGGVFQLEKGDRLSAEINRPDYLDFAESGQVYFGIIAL

Structure (SMILES): CC(C)N(C(=O)SCC(Cl)=C(Cl)Cl)C(C)C
- AC50 [1]: 36.4 µM (active)
- outcome [2]: inactive
- AC50 [3]: 30.5 µM (active)
- AC50 [4]: 36.6 µM (active)
- AC50 (CD40, CD40 (gene 958) [5]): 29.9 µM (active)
- AC50 [6]: 31.6 µM (active)
- AC50 [7]: 29.5 µM (active)
- AC50 [8]: 29.1 µM (active)
- AC50 [9]: 26.4 µM (active)
- AC50 [10]: 31.7 µM (active)
- AC50 [11]: 34.7 µM (active)
- AC50 [12]: 29.5 µM (active)
- AC50 [13]: 30.1 µM (active)
- AC50 [14]: 32.3 µM (active)
- AC50 [15]: 29.8 µM (active)
- AC50 (CD38, CD38 (gene 952)): 31.3 µM (active)
- AC50 (CD40, CD40 (gene 958) [16]): 30.9 µM (active)
- AC50 (CD69, CD69 (gene 969)): 36.6 µM (active)
- AC50 [17]: 31.3 µM (active)

Structure (SMILES): CSC1=N[C@@](C)(c2ccccc2)C(=O)N1Nc1ccccc1
- outcome [1]: inactive
- outcome [2]: inactive
- outcome [3]: inactive
- AC50 [4]: 29.9 µM (active)
- outcome (CD40, CD40 (gene 958) [5]): inactive
- AC50 [6]: 10.6 µM (active)
- AC50 [7]: 1.7 µM (active)
- AC50 [8]: 20 µM (active)
- outcome [9]: inactive
- AC50 [10]: 15.2 µM (active)
- AC50 [11]: 6.96 µM (active)
- outcome [12]: inactive
- outcome [13]: inactive
- outcome [14]: inactive
- outcome [15]: inactive
- AC50 (CD38, CD38 (gene 952)): 14.3 µM (active)
- AC50 (CD40, CD40 (gene 958) [16]): 11.4 µM (active)
- AC50 (CD69, CD69 (gene 969)): 11.5 µM (active)
- AC50 [17]: 20 µM (active)

Structure (SMILES): CCOP(=O)(OCC)Oc1cc(C)nc(C(C)C)n1
- AC50 [1]: 29.8 µM (active)
- outcome [2]: inactive
- AC50 [3]: 31.5 µM (active)
- AC50 [4]: 30.3 µM (active)
- AC50 (CD40, CD40 (gene 958) [5]): 14.4 µM (active)
- outcome [6]: inactive
- outcome [7]: inactive
- outcome [8]: inactive
- outcome [9]: inactive
- outcome [10]: inactive
- outcome [11]: inactive
- outcome [12]: inactive
- outcome [13]: inactive
- outcome [14]: inactive
- outcome [15]: inactive
- outcome (CD38, CD38 (gene 952)): inactive
- outcome (CD40, CD40 (gene 958) [16]): inactive
- outcome (CD69, CD69 (gene 969)): inactive
- outcome [17]: inactive

Structure (SMILES): Cc1cc(C2CC2)nc(Nc2ccccc2)n1
- outcome [1]: inactive
- outcome [2]: inactive
- outcome [3]: inactive
- outcome [4]: inactive
- AC50 (CD40, CD40 (gene 958) [5]): 14.8 µM (active)
- outcome [6]: inactive
- outcome [7]: inactive
- AC50 [8]: 24.7 µM (active)
- outcome [9]: inactive
- outcome [10]: inactive
- AC50 [11]: 7.61 µM (active)
- AC50 [12]: 20.3 µM (active)
- outcome [13]: inactive
- outcome [14]: inactive
- AC50 [15]: 15.7 µM (active)
- outcome (CD38, CD38 (gene 952)): inactive
- AC50 (CD40, CD40 (gene 958) [16]): 16.2 µM (active)
- AC50 (CD69, CD69 (gene 969)): 28.2 µM (active)
- outcome [17]: inactive

Structure (SMILES): CCCCOC(=O)c1ccccc1C(=O)O
- outcome [1]: inactive
- outcome [2]: inactive
- outcome [3]: inactive
- outcome [4]: inactive
- outcome (CD40, CD40 (gene 958) [5]): inactive
- outcome [6]: inactive
- outcome [7]: inactive
- outcome [8]: inactive
- outcome [9]: inactive
- outcome [10]: inactive
- outcome [11]: inactive
- outcome [12]: inactive
- outcome [13]: inactive
- outcome [14]: inactive
- outcome (CD38, CD38 (gene 952)): inactive
- outcome (CD40, CD40 (gene 958) [16]): inactive
- outcome (CD69, CD69 (gene 969)): inactive
- outcome [17]: inactive

Structure (SMILES): COP(=O)(OC)SCn1c(=O)oc2cc(Cl)cnc21
- outcome [1]: inactive
- outcome [2]: inactive
- AC50 [3]: 31.3 µM (active)
- AC50 [4]: 25.8 µM (active)
- AC50 (CD40, CD40 (gene 958) [5]): 19.8 µM (active)
- AC50 [6]: 19.1 µM (active)
- AC50 [7]: 20 µM (active)
- AC50 [8]: 20 µM (active)
- outcome [9]: inactive
- outcome [10]: inactive
- AC50 [11]: 2.01 µM (active)
- AC50 [12]: 18.3 µM (active)
- outcome [13]: inactive
- AC50 [14]: 0.148 µM (active)
- AC50 [15]: 4.34 µM (active)
- AC50 (CD38, CD38 (gene 952)): 21.4 µM (active)
- AC50 (CD40, CD40 (gene 958) [16]): 20 µM (active)
- AC50 (CD69, CD69 (gene 969)): 20 µM (active)
- outcome [17]: inactive
